According to the supplement of paper PMC6897291:

Experiments:
[1] = tested on: U-2932; assay: growth inhibition by drug alone (1 - RLU/untreated control) (fraction); higher = stronger inhibition; settings: 177Lu-lilotomab satetraxetan 0 ug/ml
In short: (§1)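 With or without 18 h pretreatment by a radiolabelled anti-CD37 antibody conjugate (~600 MBq/mg; 0.5 µg/ml RIVA, 1 µg/ml U-2932), RIVA and U-2932 cells were washed and plated at 3,000 cells/well. Pre-printed compound doses were 10/100 nM for RIVA and 10/1,000 nM for U-2932. Growth inhibition uses RealTime-Glo RLU relative to the untreated no-drug wells. The calculation is 1 − RLU/mean of 48 such wells per plate, with reads daily from day 3 after 1 h at 37°C.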

[2] = tested on: RIVA; assay: as above; settings: 177Lu-lilotomab satetraxetan 0 ug/ml
In short: as §1

[3] = tested on: U-2932; assay: growth inhibition by drug plus 177Lu-lilotomab satetraxetan (1 - RLU/untreated control) (fraction); higher = stronger inhibition; settings: 177Lu-lilotomab satetraxetan 1 ug/ml
In short: as §1

[4] = tested on: RIVA; assay: as above; settings: 177Lu-lilotomab satetraxetan 0.5 ug/ml
In short: as §1

| SMILES | growth inhibition by drug alone ([1]; 10 nM, time (day): 3) | growth inhibition by drug alone ([1]; 10 nM, time (day): 4) | growth inhibition by drug alone ([1]; 10 nM, time (day): 5) | growth inhibition by drug alone ([1]; 10 nM, time (day): 6) | growth inhibition by drug alone ([1]; 1000 nM, time (day): 3) | growth inhibition by drug alone ([1]; 1000 nM, time (day): 4) | growth inhibition by drug alone ([1]; 1000 nM, time (day): 5) | growth inhibition by drug alone ([1]; 1000 nM, time (day): 6) | growth inhibition by drug alone ([2]; 10 nM, time (day): 3) | growth inhibition by drug alone ([2]; 10 nM, time (day): 4) | growth inhibition by drug alone ([2]; 10 nM, time (day): 5) | growth inhibition by drug alone ([2]; 10 nM, time (day): 6) | growth inhibition by drug alone ([2]; 100 nM, time (day): 3) | growth inhibition by drug alone ([2]; 100 nM, time (day): 4) | growth inhibition by drug alone ([2]; 100 nM, time (day): 5) | growth inhibition by drug alone ([2]; 100 nM, time (day): 6) | growth inhibition by drug plus 177Lu-lilotomab satetraxetan ([3]; 10 nM, time (day): 3) | growth inhibition by drug plus 177Lu-lilotomab satetraxetan ([3]; 10 nM, time (day): 4) | growth inhibition by drug plus 177Lu-lilotomab satetraxetan ([3]; 10 nM, time (day): 5) | growth inhibition by drug plus 177Lu-lilotomab satetraxetan ([3]; 10 nM, time (day): 6) | growth inhibition by drug plus 177Lu-lilotomab satetraxetan ([3]; 1000 nM, time (day): 3) | growth inhibition by drug plus 177Lu-lilotomab satetraxetan ([3]; 1000 nM, time (day): 4) | growth inhibition by drug plus 177Lu-lilotomab satetraxetan ([3]; 1000 nM, time (day): 5) | growth inhibition by drug plus 177Lu-lilotomab satetraxetan ([3]; 1000 nM, time (day): 6) | growth inhibition by drug plus 177Lu-lilotomab satetraxetan ([4]; 10 nM, time (day): 3) | growth inhibition by drug plus 177Lu-lilotomab satetraxetan ([4]; 10 nM, time (day): 4) | growth inhibition by drug plus 177Lu-lilotomab satetraxetan ([4]; 10 nM, time (day): 5) | growth inhibition by drug plus 177Lu-lilotomab satetraxetan ([4]; 10 nM, time (day): 6) | growth inhibition by drug plus 177Lu-lilotomab satetraxetan ([4]; 100 nM, time (day): 3) | growth inhibition by drug plus 177Lu-lilotomab satetraxetan ([4]; 100 nM, time (day): 4) | growth inhibition by drug plus 177Lu-lilotomab satetraxetan ([4]; 100 nM, time (day): 5) | growth inhibition by drug plus 177Lu-lilotomab satetraxetan ([4]; 100 nM, time (day): 6) |
| --- | --- | --- | --- | --- | --- | --- | --- | --- | --- | --- | --- | --- | --- | --- | --- | --- | --- | --- | --- | --- | --- | --- | --- | --- | --- | --- | --- | --- | --- | --- | --- | --- |
| CN(C)Cc1c(C(=O)NCCOc2ccc(C(=O)NO)cc2)oc2ccccc12 | 0.0311 | 0.0492 | 0.0509 | -0.0158 | 0.972 | 0.985 | 0.987 | 0.988 | -0.0928 | -0.0394 | -0.0793 | -0.251 | 0.392 | 0.295 | 0.256 | 0.158 | 0.0477 | 0.0589 | 0.111 | 0.194 | 0.988 | 0.989 | 0.99 | 0.991 | 0.524 | 0.628 | 0.645 | 0.659 | 0.926 | 0.925 | 0.931 | 0.938 |
| O=C(O[C@@H]1Cc2c(O)cc(O)cc2O[C@@H]1c1cc(O)c(O)c(O)c1)c1cc(O)c(O)c(O)c1 [(-)-Epigallocatechin gallate] | 0.0464 | -0.0176 | -0.149 | -0.234 | -0.0141 | -0.0657 | -0.154 | -0.12 | -0.0443 | -0.156 | -0.418 | -0.714 | -0.587 | -0.43 | -0.44 | -0.545 | -0.0356 | 0.00037 | -0.03 | -0.022 | 0.0188 | 0.036 | 0.0512 | 0.127 | 0.452 | 0.532 | 0.55 | 0.559 | 0.363 | 0.454 | 0.47 | 0.474 |
| O=c1c(O)c(-c2ccc(O)c(O)c2)oc2cc(O)cc(O)c12 [Quercetin (Sophoretin)] | 0.129 | 0.074 | -0.0824 | -0.0972 | 0.0543 | 0.0523 | 0.0143 | -0.101 | -0.0527 | -0.036 | -0.117 | -0.426 | -0.494 | -0.296 | -0.357 | -0.683 | 0.0451 | 0.0897 | 0.166 | 0.21 | 0.0503 | 0.0821 | 0.135 | 0.211 | 0.546 | 0.61 | 0.613 | 0.619 | 0.346 | 0.469 | 0.48 | 0.508 |
| CC(C)C[C@H](NC(=O)[C@H](Cc1ccccc1)NC(=O)c1cnccn1)B(O)O [Bortezomib (Velcade)] | 0.965 | 0.971 | 0.976 | 0.978 | 0.985 | 0.984 | 0.985 | 0.985 | 0.923 | 0.946 | 0.958 | 0.96 | 0.978 | 0.978 | 0.978 | 0.976 | 0.952 | 0.967 | 0.976 | 0.98 | 0.986 | 0.987 | 0.986 | 0.988 | 0.955 | 0.969 | 0.976 | 0.98 | 0.989 | 0.989 | 0.989 | 0.99 |
| CNC(=O)c1cc(Oc2ccc(NC(=O)Nc3cc(C(C)(C)C)nn3-c3ccc4ncccc4c3)c(F)c2)ccn1 [DCC-2036 (Rebastinib)] | 0.0874 | 0.0635 | 0.096 | -0.234 | 0.0869 | 0.114 | 0.104 | 0.0187 | -0.0575 | 0.00723 | -0.0883 | -0.395 | -0.428 | -0.203 | -0.231 | -0.405 | 0.0343 | 0.0699 | 0.117 | 0.132 | 0.0878 | 0.127 | 0.208 | 0.293 | 0.44 | 0.57 | 0.586 | 0.613 | 0.486 | 0.607 | 0.626 | 0.633 |
| O=C(Nc1cccc(Cl)c1)Nc1ncc(CCNc2ncnc3ccsc23)s1 | 0.0932 | 0.0546 | 0.111 | 0.319 | 0.16 | 0.209 | 0.218 | 0.355 | 0.0836 | 0.115 | 0.215 | 0.331 | 0.0102 | 0.0483 | 0.135 | 0.239 | 0.0766 | 0.0714 | 0.202 | 0.505 | 0.201 | 0.317 | 0.351 | 0.495 | 0.463 | 0.543 | 0.579 | 0.666 | 0.389 | 0.481 | 0.511 | 0.596 |
